Laboratory results as given in PubChem BioAssay AID488969 (Vanderbilt High Throughput Screening Facility, 2010).
Whole data set: some 110,000 compounds, median “z-score” near -0.1, cut for the highest 2% near 2. This is one part of a sample in which the highest values are shown more often than they occur. Calls of active or inactive are those of the source.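 Rule for the calls: active = z-score in the third read window above 3 or below -3; inactive = the rest.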

The compounds below were run against Metabotropic glutamate receptor 8 (Rattus norvegicus) (UniProt P70579) (assay: mGluR8 Gi/Go-coupled signaling modulation – cell-based, rat, thallium flux, HTS, primary screen (AID 488969)). Conditions: HEK293 rat mGluR8, GIRK (G protein-gated inwardly rectifying potassium channel) thallium flux, FluoZin2; at 10 µM; stronger effect = higher value; submaximal glutamate (EC20) added with thallium.
Sequence of Metabotropic glutamate receptor 8 (Rattus norvegicus) (P70579 whole entry, looked up): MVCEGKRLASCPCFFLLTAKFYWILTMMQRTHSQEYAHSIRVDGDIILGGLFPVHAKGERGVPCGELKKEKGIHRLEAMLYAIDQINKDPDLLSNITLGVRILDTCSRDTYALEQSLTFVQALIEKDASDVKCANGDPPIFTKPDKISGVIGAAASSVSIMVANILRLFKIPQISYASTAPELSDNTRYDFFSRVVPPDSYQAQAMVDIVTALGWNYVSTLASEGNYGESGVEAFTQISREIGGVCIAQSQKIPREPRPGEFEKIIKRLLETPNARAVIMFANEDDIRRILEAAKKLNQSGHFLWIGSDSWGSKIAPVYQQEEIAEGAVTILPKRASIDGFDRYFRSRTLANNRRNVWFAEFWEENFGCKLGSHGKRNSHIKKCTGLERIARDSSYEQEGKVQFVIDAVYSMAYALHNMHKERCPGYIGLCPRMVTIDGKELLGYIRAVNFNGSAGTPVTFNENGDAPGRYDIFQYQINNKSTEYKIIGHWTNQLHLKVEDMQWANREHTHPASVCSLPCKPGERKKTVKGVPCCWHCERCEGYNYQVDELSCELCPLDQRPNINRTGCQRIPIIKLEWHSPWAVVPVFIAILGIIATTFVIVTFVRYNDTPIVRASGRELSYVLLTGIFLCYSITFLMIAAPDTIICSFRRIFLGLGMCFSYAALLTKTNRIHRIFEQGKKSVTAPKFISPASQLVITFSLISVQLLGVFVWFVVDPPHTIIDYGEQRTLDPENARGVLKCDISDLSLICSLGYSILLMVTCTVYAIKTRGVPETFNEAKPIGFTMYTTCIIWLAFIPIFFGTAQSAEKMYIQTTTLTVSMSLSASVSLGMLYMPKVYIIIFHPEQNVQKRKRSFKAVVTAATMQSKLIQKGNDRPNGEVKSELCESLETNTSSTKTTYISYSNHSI
`Cc1cc(C)c2c(c1)/C(=N/NS(=O)(=O)c1ccccc1)CCC2` gave a z-score of -1.09. In the case of `Cc1cc(NC(=O)CSc2nnc(-c3ccco3)o2)no1`, the z-score was 0.184. For `CCc1nc2ccccc2[nH]1`, the z-score was 0.00543. `CNC(=S)N/N=C(\C)c1ccc(C(C)(C)C)cc1` showed a z-score of 2.03. `O=C(O)c1ccc(F)c(S(=O)(=O)Nc2ccccc2Cl)c1` showed a z-score of -0.11. `Cc1cc(/C=C2/C(=O)NN(c3ccccc3)C2=O)c(C)n1-c1cccc(O)c1` showed a z-score of -0.338. In the case of `Cc1ccc(-c2nn(CC(=O)Nc3cccnc3)c(=O)c3ccccc23)cc1`, the z-score was -0.291. With `CCCCOc1ccc(-c2cc(C(=O)NNC(=S)NCC)c3ccccc3n2)cc1` the z-score was -0.155. `CCOc1ccccc1N1C(=O)CC(N(O)c2ccccc2)C1=O` (configuration not stated) gave a z-score of -0.0542. Compound `Cc1nccn1CC(O)Cn1c2ccccc2c2ccccc21` (configuration not stated) has a z-score of 2. Work on `O=C(NCCO)c1nc2ccccc2s1` yielded a z-score of 1.28. In the case of `O=C1C2C3C=CC(C3)C2C(=O)N1Cc1ccc(CN2C(=O)C3C4C=CC(C4)C3C2=O)cc1` (configuration not stated), the z-score was -0.294. Compound `CCOC(=O)NCc1ccc(S(=O)(=O)Nc2ccc(C)cc2)cc1` has a z-score of 0.21. With `C/C(CC(=O)Nc1ccccn1)=N\NC(=O)c1ccc2ccccc2c1` the z-score was -0.53. For `CCn1cc(C(=O)O)c(=O)c2cc(F)c(N/N=C/c3ccccc3)cc21`, the z-score was -0.559. `CC12C(=O)N(c3cccc4cccnc34)C(=O)C1C1C=CC2C1` (configuration not stated) showed a z-score of 0.818. `COc1ccc(S(=O)(=O)NC(C(C)C)C(C)C)cc1OC` gave a z-score of 0.101. `Cc1ccc(S(=O)(=O)CCc2nc3ccccc3s2)cc1C` showed a z-score of -0.169. In the case of `CCOC(=O)C1C(=O)CC(C)(O)C(C(=O)OCC)C1c1ccc(OC)cc1` (configuration not stated), the z-score was -0.0838. `Cc1cc(C)cc(C(=O)NCC(=O)OCC(=O)N2c3ccccc3NC(=O)C2(C)C)c1` was tested, and the z-score was -0.138. `Cn1c(=O)c2c(ncn2CC(=O)N/N=C/c2ccc(Br)s2)n(C)c1=O` was tested, and the z-score was 2.47. For `Cc1ccccc1C(=O)NNC(=S)NC(=O)c1ccc(Cl)cc1Cl`, the z-score was 4.35 (active). `O=C(NC(=S)Nc1ccccc1N1CCCC1)c1ccc([N+](=O)[O-])cc1` was tested, and the z-score was 14.4 (active). `C=CCNC(=S)NNC(=O)COc1ccc(Cl)cc1Cl` was tested, and the z-score was 6.1 (active). `CC(C)n1c(=S)[nH]c2ccccc21` was tested, and the z-score was -0.0644. Work on `O=C(NC1CCc2ccccc21)C1CCN(S(=O)(=O)c2ccc(-n3cnnn3)cc2)CC1` (configuration not stated) yielded a z-score of 0.204. `Cc1nc2ccccn2c1-c1nnco1` was tested, and the z-score was 0.116. Work on `Cc1cc(C)cc(OCC(=O)Nc2ccc3c(c2)C(=O)c2ccccc2C3=O)c1` yielded a z-score of -0.124. For `O=C(C1CCN(S(=O)(=O)N2CCOCC2)CC1)N1CCc2ccccc21`, the z-score was -1.37. In the case of `COc1cc(NC(=O)c2ccc(C)cc2)c(OC)cc1NC(=O)CN1CCCCC1`, the z-score was 2.37. `Cc1ccc(Nc2nc3ccccc3s2)cc1` showed a z-score of 0.0689. With `O=C(Nc1cccc(F)c1)NC1(C(=O)N2CCN3CCCC3C2)CCCCC1` (configuration not stated) the z-score was 0.517. Work on `Cc1ccc(C(=O)NNC(=S)NC(=O)c2ccc(Cl)cc2Cl)cc1` yielded a z-score of 2.02. `CCC(=O)Nc1ccc(NC(=O)CN2CCCC(C)C2)c(Cl)c1` (configuration not stated) was tested, and the z-score was -0.146. With `Clc1ccc(Cn2ncc3c(N4CCCCC4)ncnc32)cc1` the z-score was -0.535. `Cc1ccc(N2C(=O)CCSC23C(=O)Nc2ccccc23)cc1` (configuration not stated) gave a z-score of -0.0429. Work on `CCOC(=O)Nc1cccc(NC(=O)c2cc(OC)cc(OC)c2)c1` yielded a z-score of -0.454. For `CN=C1c2c(-c3ccccc3)c3cc(OC)ccc3n2CCN1C`, the z-score was 4.2 (active). Compound `CCOc1ccc(NCc2cc3c(C(C)(C)C)nn(-c4ccccc4)c3[nH]c2=O)cc1` has a z-score of -0.079. Work on `CCNCc1cc(Br)c(OCC(=O)Nc2ccccc2)c(OC)c1` yielded a z-score of 1.18. `S=C(NCCSCc1ccc(Cl)cc1Cl)Nc1ccccc1` showed a z-score of -0.181. With `O=c1ccn(-c2cccc(C(F)(F)F)c2)nc1-c1ccn(-c2ccccc2)n1` the z-score was -0.401. Compound `O=C(Nc1ccc(N2CCCCC2)c(Cl)c1)c1ccc2c(c1)OCCO2` has a z-score of -0.282. Compound `Cc1ccc(OCc2nnc(SCC(=O)c3cccs3)n2-c2ccccc2)cc1C` has a z-score of 0.316. With `CCCCn1c(=S)[nH]c2c(oc3ccc(Cl)cc32)c1=O` the z-score was 13.1 (active). `CC(C)N(CCn1c(=S)[nH]c2ccccc2c1=O)C(C)C` was tested, and the z-score was 2.64. Compound `O=S(=O)(Cc1cc(Cl)nc(-c2ccccc2)n1)c1ccccc1` has a z-score of -0.303. Compound `Cc1ccc(NC(=O)CN2C(=O)C3CCCCN3C(=O)c3ccccc32)cc1` (configuration not stated) has a z-score of 0.0289. In the case of `Cc1cccc(C(=O)Nc2ccccc2C(=O)OCC(=O)Nc2ccc(C#N)cc2)c1`, the z-score was 2.11. Work on `CCOC(=O)c1cc2sccc2n1CC(=O)N1CCCC1` yielded a z-score of -0.278. For `CCC(C)NC(=O)/C(=C/c1ccco1)c1ccccc1` (configuration not stated), the z-score was -0.109. In the case of `Cc1ccc(S(=O)(=O)N2CCOCC2)cc1C(=O)OCC(=O)Nc1ccc2c(c1)OCO2`, the z-score was -0.412. Work on `CCSc1nnc(NC(=O)C2(C)Cc3ccccc3C(=O)O2)s1` (configuration not stated) yielded a z-score of -0.0977. `CCCCn1c(=N)n(CC(=O)c2ccco2)c2ccccc21` gave a z-score of -0.268. `CCCCc1ccc(NC(=S)Nc2ccc(Cl)c(S(=O)(=O)N(C)C)c2)cc1` was tested, and the z-score was 5.93 (active). For `c1ccc(CNc2nc(-c3cccs3)nc3ccccc23)cc1`, the z-score was 0.32. In the case of `Cc1cccc(/C=N/n2c(-c3ccccn3)n[nH]c2=S)c1`, the z-score was -0.174. Compound `Cc1c(C(=S)Nc2ccccc2)cnn1-c1ccccc1` has a z-score of -0.398. With `CCOC(=O)c1ccccc1N1C(=O)CSC1=S` the z-score was -0.0781. In the case of `O=C(COc1ccccc1)Nc1cccc2c1CCCC2`, the z-score was -0.151. With `Cc1nc(NC(=S)NC(=O)c2ccccc2)sc1C(=O)N(C)C` the z-score was -0.185. Work on `CNC(=S)N1CCN(C(=O)c2ccco2)CC1` yielded a z-score of 2.05. In the case of `O=C(N/N=C\c1cc(Br)c(Br)o1)c1cncc(Br)c1`, the z-score was 9.73 (active). `CN(C)C(CNC(=O)CCCc1c[nH]c2ccccc12)c1ccco1` (configuration not stated) showed a z-score of -0.0945. `COCCNC(=O)/C(C#N)=C/c1ccc(-c2ccc(S(=O)(=O)N3CCOCC3)cc2)o1` gave a z-score of -0.137. `N/C(=N\c1nc2ccccc2o1)NC(=O)c1ccccc1` showed a z-score of -0.339. For `O=C(NC(=S)Nc1nc2c(s1)CSc1ccccc1-2)c1ccccc1`, the z-score was 0.384. In the case of `COc1ccc(NC2=NC(=S)N(c3ccccc3C)C23CCCCC3)cc1`, the z-score was 15.4 (active). In the case of `CC(C)=C1SC(N2CCCCC2)=NC1=O`, the z-score was 1.93. `O=C(C/C(=N\NC(=O)c1ccccc1Br)C(F)(F)F)c1cccs1` showed a z-score of 0.65. Work on `CCn1c(SCc2nc(-c3ccc(OC)c(OC)c3)no2)nnc1-c1cccs1` yielded a z-score of -1.5. `CCC(=O)NCCn1c(C)cc2ccccc21` gave a z-score of 0.729. Work on `CCOC(=O)/C(C#N)=C/NC(=O)NC(C)(C)C` yielded a z-score of 0.141. `COc1ccc(OC)c(C2c3c(oc4ccccc4c3=O)C(=O)N2CCCN(C)C)c1` (configuration not stated) was tested, and the z-score was -0.648. With `O=C(NC(NNc1ccc([N+](=O)[O-])cc1)(C(F)(F)F)C(F)(F)F)c1ccccc1Cl` the z-score was -0.392. `O=c1c2ccccc2nc(N/N=C/c2ccc(O)cc2)n1O` showed a z-score of -0.0395. `O=C(NCc1cccs1)c1nc2c(nnn2Cc2ccc(F)cc2)c(=O)[nH]1` gave a z-score of -1. With `Cc1cc(CC(C)C)n(-c2nc3ccccc3c(=O)n2OCc2ccccc2)n1` the z-score was 0.802. `CCOC(=O)c1c(CSC(=N)N)n(-c2ccc(C)cc2)c2cc(Br)c(OC(C)=O)cc12` was tested, and the z-score was 1.29. With `O=C(Nc1ccc(N2CCN(C(=O)c3ccco3)CC2)cc1)c1ccc2c(c1)OCO2` the z-score was 0.192. With `O=C(NCC1CCCO1)C(c1ccc(F)cc1)N(Cc1ccc(F)cc1)C(=O)Cn1nnc(-c2cccs2)n1` (configuration not stated) the z-score was 2.46. `Cc1nc(CN2CCOCC2)cc(=O)[nH]1` gave a z-score of 0.197. With `CC(=O)C1CCN(Cc2ccccc2)CC1` the z-score was -0.262. `CCOC(=O)c1c(-c2ccc(C)o2)csc1NC(=O)CN(C)CC(=O)Nc1ccc(C)cc1` was tested, and the z-score was -0.104. `Cc1ccc2nc3sc(C(=O)Nc4c(C)[nH]c(=O)[nH]c4=O)c(N)c3cc2c1` gave a z-score of -0.158. In the case of `COC(=O)c1ccc(/C=N/NC(=O)CC(=O)NC(C)C)cc1`, the z-score was -0.108. In the case of `Cn1c(N2CCCC2)nc2c1c(=O)n(Cc1ccc(Cl)cc1)c(=O)n2C`, the z-score was 3.05 (active). `Cn1c(=O)[nH]c(=O)c2c1nc(N1CCCCC1)n2CCCSc1nnnn1-c1ccccc1` was tested, and the z-score was -0.187. `NC(=O)c1ccc(NC(=O)COC(=O)CC(NC(=O)c2ccccc2Cl)c2ccccc2)cc1` (configuration not stated) was tested, and the z-score was 1.26. For `CC(C)CNS(=O)(=O)c1ccc(S(=O)(=O)NC2CCOC(C)(C)C2)cc1` (configuration not stated), the z-score was -0.235. Work on `COc1ccccc1C(=O)NNC(=O)c1cccc(F)c1` yielded a z-score of -0.0578. `Cn1c2ccccc2c2cc(C(=O)NNS(=O)(=O)c3ccc(F)cc3)sc21` was tested, and the z-score was 5.09 (active). Compound `O=C(COc1ccc(S(=O)(=O)N2CCOCC2)cc1)Nc1ccccc1C(F)(F)F` has a z-score of 1.25. For `O=C(Nc1nc(=O)c2ccccc2s1)c1ccc(Cl)cc1`, the z-score was 14.9 (active). `OC(COCc1ccccc1)CN1CCN(c2ccccc2)CC1` (configuration not stated) showed a z-score of 0.802. Work on `CC1(C)CC(=O)C2=C(C1)N(Cc1ccco1)C(=O)C2(NC(=O)c1ccc(Cl)cc1Cl)C(F)(F)F` (configuration not stated) yielded a z-score of -0.289. Compound `Cc1ccc(C)c(N2CCN(c3ccc(N4C(=O)COCC4=O)cc3[N+](=O)[O-])CC2)c1` has a z-score of -0.128. `COc1ccccc1C(=O)NNC(=S)NC(=O)c1sc2ccccc2c1Cl` was tested, and the z-score was 4.01 (active). `CN1CCN(S(=O)(=O)c2cccc(C(=O)Nc3nc(-c4ccccc4)cs3)c2)CC1` was tested, and the z-score was -0.528. Compound `Cc1ccc(Cl)c(NC(=S)N(CCCN2CCOCC2)Cc2ccco2)c1` has a z-score of -0.227. Compound `Cc1cccc2cc(C(c3nnnn3C(C)(C)C)N3CCN(C(=O)c4ccco4)CC3)c(=O)[nH]c12` (configuration not stated) has a z-score of 0.516. With `C=C(C)Cn1c(=S)[nH]c2ccccc2c1=O` the z-score was -0.0946. `CCCC12CN3CCN(CC(C3)/C1=N\NC(=O)c1ccccc1N)C2` showed a z-score of -0.119. `N#CCSc1nnc(-c2ccccc2O)n1Cc1ccccc1` gave a z-score of -0.264. Work on `O=C(CCCn1c(=S)[nH]c2ccccc2c1=O)NC1CCCCC1` yielded a z-score of 0.0447. For `COc1cc(NC(=O)CSCC(=O)Nc2cccc(C(F)(F)F)c2)c(Cl)cc1Cl`, the z-score was -0.193. With `CCCOc1c(Br)cc(/C=N/O)cc1OC` the z-score was -0.858.
